In PubChem BioAssay AID1159580 (chemical genetic matrix, 2015):
Where “and” joins values, the source holds several entries; their conditions need not be identical. Identical values can stand only once. Out of some 5,500 compounds screened, about 2,000 (36%) were called active. Inconclusive results (about 18%) are left out. Cut-off read from the data, not from the text of the source: active = normalized growth mostly below about 0.91 (no sharp cut-off); inconclusive = no clear call, values can overlap the other calls; inactive = mostly above about 0.92. The list shows a part of the results.

Experiment: chemical genetic growth profiling, strain panel (AID 1159580);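 note: tested at 20 µM; growth read once vehicle control cultures reached saturation at 30 °C; 1 = growth at the plate median or of vehicle wells; lower values mean less growth of the strain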
Conditions: S. cerevisiae deletion strains, growth OD

Measured: normalized growth

CC1(C)CC[C@]2(C)CC[C@]3(C)C(=CCC4[C@@]5(C)CC[C@H](O)C(C)(C)C5CC[C@]43C)C2C1 (stereo partly specified)
inactive: locus YAL021C, strain ccr4, stronger effect = lower value 0.992 | locus YAL026C, strain drs2, stronger effect = lower value 1 | locus YAL030W, strain snc1, stronger effect = lower value 0.988 | locus YBL061C, strain skt5, stronger effect = lower value 0.986 | locus YBR009C, strain hhf1, stronger effect = lower value 1.02 | locus YBR021W, strain FUR4, stronger effect = lower value 1.07 | locus YBR023C, strain chs3, stronger effect = lower value 0.975 | locus YBR171W, strain sec66, stronger effect = lower value 0.993 | locus YBR229C, strain ROT2, stronger effect = lower value 1.01 | locus YBR231C, strain swc5, stronger effect = lower value 1 | locus YBR279W, strain paf1, stronger effect = lower value 0.991 | locus YCL011C, strain gbp2, stronger effect = lower value 0.985 | locus YCL016C, strain dcc1, stronger effect = lower value 0.99 | locus YCL029C, strain bik1, stronger effect = lower value 0.999 | locus YCL061C, strain MRC1, stronger effect = lower value 1 | locus YCL069W, strain vba3, stronger effect = lower value 0.995 | locus YCR088W, strain abp1, stronger effect = lower value 0.999 | locus YDL005C, strain med2, stronger effect = lower value 1.01 | locus YDL035C, strain GPR1, stronger effect = lower value 1.02 | locus YDL040C, strain nat1, stronger effect = lower value 1 | locus YDL074C, strain BRE1, stronger effect = lower value 1.02 | locus YDL101C, strain DUN1, stronger effect = lower value 0.997 | locus YDL185W, strain tfp1, stronger effect = lower value 0.954 | locus YDL192W, strain arf1, stronger effect = lower value 0.99 | locus YDR001C, strain nth1, stronger effect = lower value 0.994 | locus YDR069C, strain doa4, stronger effect = lower value 0.978 | locus YDR101C, strain arx1, stronger effect = lower value 1 | locus YDR137W, strain rgp1, stronger effect = lower value 1.01 | locus YDR150W, strain NUM1, stronger effect = lower value 1 | locus YDR159W, strain sac3, stronger effect = lower value 1.02 | locus YDR162C, strain NBP2, stronger effect = lower value 1.04 | locus YDR195W, strain ref2 0.965 | locus YDR297W, strain sur2, stronger effect = lower value 0.972 | locus YDR318W, strain mcm21, stronger effect = lower value 0.985 | locus YDR334W, strain swr1, stronger effect = lower value 0.996 | locus YDR335W, strain msn5, stronger effect = lower value 1 | locus YDR388W, stronger effect = lower value 0.988 | locus YDR392W, strain spt3, stronger effect = lower value 1.01 | locus YDR502C, strain sam2, stronger effect = lower value 0.986 | locus YEL003W, strain gim4, stronger effect = lower value 0.993 | locus YEL037C, strain rad23, stronger effect = lower value 0.998 | locus YEL061C, strain CIN8 (second series), stronger effect = lower value 0.987 | locus YER015W, strain faa2, stronger effect = lower value 0.988 | locus YER016W, strain bim1, stronger effect = lower value 0.995 | locus YER110C, stronger effect = lower value 0.987 | locus YER111C, strain swi4, stronger effect = lower value 0.994 | locus YER155C, strain BEM2 (second series), stronger effect = lower value 0.982 | locus YER155C, strain BEM2, stronger effect = lower value 1 | locus YER167W, strain BCK2, stronger effect = lower value 0.992 | locus YFR010W, strain ubp6, stronger effect = lower value 1.01 | locus YGL078C, strain dbp3, stronger effect = lower value 0.955 | locus YGL086W, strain mad1, stronger effect = lower value 0.987 | locus YGL167C, strain pmr1, stronger effect = lower value 0.994 | locus YGL173C, strain kem1, stronger effect = lower value 0.998 | locus YGL227W, strain vid30, stronger effect = lower value 0.986 | locus YGL240W, strain doc1, stronger effect = lower value 0.983 | locus YGL248W, strain PDE1, stronger effect = lower value 1.01 | locus YGL253W, strain hxk2, stronger effect = lower value 0.993 | locus YGR078C, strain PAC10, stronger effect = lower value 1 | locus YGR135W, strain pre9, stronger effect = lower value 0.963 | locus YGR229C, strain SMI1, stronger effect = lower value 0.989 | locus YGR252W, strain gcn5, stronger effect = lower value 1.04 | locus YHR013C, strain ard1, stronger effect = lower value 0.986 | locus YHR027C, strain rpn1, stronger effect = lower value 0.977 | locus YHR030C, strain SLT2, stronger effect = lower value 1.07 | locus YHR079C, strain IRE1 (second series), stronger effect = lower value 0.989 | locus YHR079C, strain IRE1, stronger effect = lower value 1.03 | locus YHR094C, strain hxt1, stronger effect = lower value 0.997 | locus YHR129C, strain ARP1, stronger effect = lower value 1.01 | locus YHR142W, strain chs7, stronger effect = lower value 1.04 | locus YHR200W, strain rpn10, stronger effect = lower value 0.996 | locus YIL066C, strain RNR3, stronger effect = lower value 1.02 | locus YIL073C, strain SPO22, stronger effect = lower value 0.964 | locus YIL125W, strain kgd1, stronger effect = lower value 0.947 | locus YIR030C, strain dcg1, stronger effect = lower value 0.985 | locus YJL092W, strain hpr5, stronger effect = lower value 1.01 | locus YJL095W, strain BCK1 (second series), stronger effect = lower value 0.991 | locus YJL095W, strain BCK1, stronger effect = lower value 0.995 and 1.03 | locus YJL115W, strain asf1, stronger effect = lower value 0.985 | locus YJL129C, strain trk1, stronger effect = lower value 1.02 | locus YJL134W, strain LCB3, stronger effect = lower value 0.998 | locus YJL154C, strain vps35, stronger effect = lower value 0.99 | locus YJL164C, strain tpk1, stronger effect = lower value 0.999 | locus YJL166W, strain qcr8, stronger effect = lower value 0.997 | locus YJL168C, strain set2, stronger effect = lower value 0.989 | locus YJL187C, strain SWE1 (second series), stronger effect = lower value 0.997
